Shown are actives, neighbours in structure and some others; about 4.2% of the full set was active somewhere.
hgDAF12 agonist: H. glycines DAF-12 receptor agonists, primary screen, cell-based, luminescence, HEK293, GAL4 fusion, UAS-luciferase; Nuclear hormone receptor DAF-12 (Heterodera glycines), GAL4 fusion; HEK293 GAL4-hgDAF12 UAS-luciferase reporter, agonist luminescence; normalized to butyrate control; activation, % at 6.8 µM; actives 1.8% (n = 370,000); AID 687014, 2013;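 active = activation above a cutoff set at the mean of all screened compounds plus 3 SD, cut at about 10% in these data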;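 note: 0% = DMSO wells and 100% = sodium butyrate wells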
DAX1 StAR inh: DAX1 (NR0B1) inhibitors on StAR promoter, primary screen, cell-based, luminescence, SF-1 (NR5A1), full-length DAX-1. HEK293T StAR-luciferase reporter, SF-1/DAX-1 repression relief. inhibition, % at 6.8 µM. actives 1.1% (n = 370,000). AID 652010, 2013;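 active = inhibition above the mean over all tested compounds plus 3 SD, cut at about 3.6% in these data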;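 note: 0% = DAX-1 cells with DMSO and 100% = cells lacking DAX-1 with DMSO; higher inhibition means more luminescence from relief of DAX-1 repression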
hcDAF12 agonist: H. contortus DAF-12 nuclear receptor activators, primary screen, cell-based, luminescence, HEK293, lit1-tk-luc reporter | HEK293 hcDAF-12 lit1-tk-luc reporter; 0% DMSO, 100% Δ7-dafachronic acid | activation, % at 6.8 µM | actives 1.4% (n = 370,000) | AID 652067, 2013;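 active = activation above the mean of all tested compounds plus 3 SD, cut at about 5.5% in these data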;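 note: 100% = response to 3 µM Δ7-dafachronic acid high control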
esBAF inh: Bmi1 luciferase reporter increase in mESCs, primary screen, esBAF inhibitor project, mouse ES cells, Bmi1 luciferase knock-in, single point. actives 2% (n = 350,000). AID 602393, 2012. reporter increase, % at 12.5 µM. 24 h; 100% = twice the neutral-well signal; in the data active = activation above about 40%; inconclusive = no clear call, values can overlap the other calls;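 note: 0% = median of the plate's neutral control wells and 100% = double that signal; a rise in the Bmi1 reporter signal indicates esBAF inhibition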
ssDAF-12 act: S. stercoralis DAF-12 nuclear receptor activators, primary screen, cell-based, luminescence, HEK293, GRIP1 co-expression, lit1-tk-luc | HEK293 ssDAF-12/GRIP1 lit1-tk-luc reporter; % of 3 µM dafachronic acid response | activation, % at 6.8 µM | actives 1% (n = 370,000) | AID 652126, 2013;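 active = activation above the mean over all tested compounds plus 3 SD, cut at about 0.9% in these data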;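 note: 0% = DMSO-only wells and 100% = 3 µM delta7-dafachronic acid wells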
Wnt act: Wnt/beta-catenin pathway activators, primary screen, cell-based, plate reader, single point; Wnt/beta-catenin reporter cell assay, activator; activation, % at 9.35 µM; actives 1.2% (n = 300,000); AID 743398, 2014; in the data active = activation above about 30%, passing the limit was not always enough; inconclusive = no clear call, values can overlap the other calls;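 note: 0% = neutral control wells and 100% = positive control wells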
Active calls of the source: *; ? = inconclusive; / = not tested or not shown.

SMILES	hgDAF12 agonist	DAX1 StAR inh	hcDAF12 agonist	esBAF inh	ssDAF-12 act	Wnt act
CCCCOc1ccc(-c2ncc([N+](=O)[O-])cn2)cc1	1	0	3	83*	-2	40*
O=C(CN(Cc1ccco1)C(=O)c1cccc(F)c1)Nc1ccccc1C(F)(F)F	0	3.7*	0	-6	-1	2
CC(C)[C@@H](CO)NC(=O)c1ccc2c3n(nc2c1)-c1ccccc1CO3	10	3	5	-16	0	6
Cc1cccc(N2CCN(C(=O)c3cc4c(=O)n(C)c5ccccc5c4n3C)CC2)c1C	-2	1	-2	15	1.9*	2
O=C(OCc1nc2ccccc2s1)C1CCN(S(=O)(=O)c2cccs2)CC1	3	1	6	56*	1	44*
COc1cc(NC(=O)c2cc3ccccc3o2)c(OC)cc1Br	6	1	1	1	0	/
Cc1ccc(N2C(=O)SC(N(CC(=O)O)c3cccc(C)c3)C2=O)cc1 (stereo not given)	7	3	1	35	-1	41*
Cc1ccc(Nc2cc(-n3nc(C)cc3C)ncn2)c(C)c1	2	-1	-3	2	-2	/
CCOc1ccc(C(=O)Cc2ccccc2)cc1	12*	1	2	/	1.1*	18
C[C@@H]1CCCCO[C@@H](CN(C)Cc2ccc(Cl)c(Cl)c2)[C@H](C)CN([C@@H](C)CO)C(=O)c2cc(NS(=O)(=O)c3cn(C)cn3)ccc2O1	/	/	/	9	/	/
CN(C)S(=O)(=O)c1cccc(NC(=O)COC(=O)c2cc3ccccc3oc2=O)c1	13*	3	4	/	1	?
COc1ccccc1OCC(=O)Nc1ccccn1	13*	3	5	2	0	/
Cc1c(C(=O)NCc2cccs2)oc2ccc(Br)cc12	3	1	0	51*	-1	/
O=C(N[C@H]1CC1c1ccccc1)c1ccc([N+](=O)[O-])cc1 (stereo not given in full)	8	2	4	/	0	35*
CCCNC(=O)C[C@H]1C[C@H]2c3cc(NC(=O)NC4CCCC4)ccc3O[C@H]2[C@@H](CO)O1	/	/	/	-6	/	/
CCC(=O)N(C)C[C@@H]1Oc2cc(-c3cccc(F)c3)ccc2S(=O)(=O)N([C@@H](C)CO)C[C@H]1C	/	/	/	3	/	/
CC=Cc1ccc2n(c1=O)C[C@@H]1[C@@H](CO)[C@H](C(=O)Nc3ccccc3)N(CC3CCCC3)[C@H]21 (mixture of isomers)	/	/	/	5	/	/
CC1=NN(C(N)=S)C(=O)C1N=Nc1ccc(F)cc1 (stereo not given)	9	1	4	68*	0	21
O=C(Nc1nccs1)c1ccc(Cl)nc1	3	0	5.9*	16	0	13
Cc1cc(C(=O)Nc2ccc3c(c2)OCCO3)co1	9	4.1*	6.1*	1	1	/
CCCNC(=O)N1[C@@H](C#N)[C@H](c2ccccc2)[C@@H]1CO	/	/	/	-5	/	/
Cc1cc(N=Nc2ccccc2)cc(C)c1NC(=O)C(F)(F)F	9	3	2	/	0	43*
CN(c1nc(-c2ccccc2)cs1)C1CCS(=O)(=O)C1 (stereo not given)	1	1	4	75*	0	7
Cc1noc(C)c1NC(=O)Nc1ccc2c(c1)CC(=O)N([C@H](C)CO)C[C@@H](C)[C@H](CN(C)Cc1ccncc1)O2	/	/	/	-1	/	/
COc1cc(C(=O)Nc2cc(C)ccn2)cc(OC)c1OC	0	0	-2	-4	-1	1
SMILES	hgDAF12 agonist	DAX1 StAR inh	hcDAF12 agonist	esBAF inh	ssDAF-12 act	Wnt act
CC(C)C#Cc1ccc2c(c1)O[C@H](CN(C)S(C)(=O)=O)[C@@H](C)CN([C@H](C)CO)S2(=O)=O	/	/	/	1	/	/
COc1ccccc1CNC(=O)C[C@H]1C[C@@H]2c3cc(NC(=O)c4cccnc4)ccc3O[C@@H]2[C@H](CO)O1	/	/	/	-3	/	/
Clc1ccccc1-c1nc(N/N=C/c2cccnc2)c2ccccc2n1	-2	-2	-1	/	-2	/
Fc1ccccc1/C=N/Nc1ncnc2nc[nH]c12	1	3.8*	-1	23	-1	23
COc1ccc(NC(=O)Nc2ccc3c(c2)C(=O)N([C@@H](C)CO)C[C@H](C)[C@H](CN(C)C(=O)Nc2c(C)noc2C)O3)cc1	/	/	/	1	/	/
CN(C)S(=O)(=O)N1CCc2ccc(NC(=O)c3ccccc3Cl)cc2C1	1	0	2	9	0	2
CC(C)C#Cc1cnc2c(c1)C(=O)N([C@@H](C)CO)C[C@H](C)[C@H](CN(C)C(=O)Nc1ccc(F)cc1)O2	/	/	/	-4	/	/
C[C@@H]1CN([C@@H](C)CO)C(=O)c2cc(NS(=O)(=O)c3cn(C)cn3)ccc2O[C@@H]1CN(C)C(=O)Nc1ccccc1	/	/	/	3	/	/
Clc1ccc(-n2nnc(-c3ncc[nH]3)n2)cc1Cl	4	1	-1	62*	-1	5
Cc1c(N=C2C=CC(=O)c3ccccc32)c(=O)n(-c2ccccc2)n1C	4	0	5	/	1.4*	3
O=C(Nc1ccc(C(F)(F)F)cc1)N[C@H]1CC[C@H](CCn2cc(C3(O)CCCC3)nn2)O[C@H]1CO	/	/	/	7	/	/
CCCOc1ccc(-c2nc(SCc3ccccc3)[nH]c(=O)c2C#N)cc1OC	0	1	0	-10	4.3*	-2
Cc1ccc(S(=O)(=O)N[C@@H]2C=C[C@@H](CC(=O)NCCc3ccncc3)O[C@H]2CO)cc1	/	/	/	-1	/	/
COc1ccc(NC(=O)c2cc(-c3ccco3)on2)c(OC)c1	-1	0	2	8	-1	-1
NC(=O)c1c(NC(=O)c2cccs2)sc2c1CCCCCC2	9	1	1	105*	-1	/
COc1cc(/C=C2\C(=O)N(CCC#N)N=C2C)ccc1OCC(=O)Nc1ccccc1	5	1	3	/	-1	65*
O=C(CCCn1c(=O)oc2ccccc21)N1CCc2ccccc2C1	5	1	7.9*	4	1	-1
O=C1c2ccccc2NC(c2ccc(Br)o2)N1O (stereo not given)	3	2	2	31	0	44*
C=CCSc1nnc2nc3[nH]c4c(C)cccc4c3nn12	6	1	4	14	0.9*	/

Screening data (PubChem BioAssay)
